Biological target: PEG-3 (UniProt Q6IN02)
Assay: GAPDH versus PEG-3 reporter suppression – cell-based, luminescence, counter-screen for PEG-3 promoter inhibitor project, SAR follow-up (AID 651551)
Settings: HeLa PEG-Prom / GAPDH luciferase reporter, 6 or 24 h, run 1, 24 h; at 99 µM (top of the series)

Which inhibition % (higher = more inhibition) does the source give for O=C(Nc1nc2ccccc2s1)c1nn(-c2ccccc2)c(=O)c2ccccc12 here?
Its inhibition % (higher = more inhibition) is -7.12%.

How did the inhibition % (higher = more inhibition) turn out when O=C(Nc1nc(-c2ccccc2)cs1)c1nn(-c2ccccc2)c(=O)c2ccccc12 was run?
Its inhibition % (higher = more inhibition) is 13%.

Which inhibition % (higher = more inhibition) does the source give for Cc1nc(NC(=O)c2ccccc2)sc1-c1csc(Nc2ccccc2)n1 here?
The inhibition % (higher = more inhibition) was 73.4%.

O=C(Nc1nccs1)c1nn(-c2ccccc2)c(=O)c2ccccc12 was tested. Which inhibition % (higher = more inhibition) did it give?
The inhibition % (higher = more inhibition) was 41.8%.

With COCCCNC(=O)c1ccc(Cn2c(=O)c3ccccc3n(Cc3ccccc3C#N)c2=O)cc1 as the compound, how does the inhibition % (higher = more inhibition) read?
Its inhibition % (higher = more inhibition) is 54.2%.

With CCCn1nc(C(=O)Nc2nc(-c3ccccn3)cs2)c2ccccc2c1=O as the compound, how does the inhibition % (higher = more inhibition) read?
The inhibition % (higher = more inhibition) was 39.1%.

How did the inhibition % (higher = more inhibition) turn out when Cc1cc(NC(=O)c2cccc(C)c2C)n(-c2nc3ccccc3[nH]2)n1 was run?
The inhibition % (higher = more inhibition) was 79.1%.

Which inhibition % (higher = more inhibition) does the source give for Cc1cc(NC(=O)c2ccccc2C)n(-c2nc3ccccc3[nH]2)n1 here?
Its inhibition % (higher = more inhibition) is 47.5%.

Which inhibition % (higher = more inhibition) does the source give for COc1ccc(-n2nc(C(=O)NCC(=O)Nc3ccc(OC)c(OC)c3)c3ccccc3c2=O)cc1 here?
The inhibition % (higher = more inhibition) was 53.3%.

How did the inhibition % (higher = more inhibition) turn out when CCCn1nc(C(=O)Nc2nc(-c3ccncc3)cs2)c2ccccc2c1=O was run?
Its inhibition % (higher = more inhibition) is 31.6%.

Which inhibition % (higher = more inhibition) does the source give for COc1ccc(-n2nc(C(=O)NCC(=O)Nc3cc(OC)c(OC)c(OC)c3)c3ccccc3c2=O)cc1OC here?
The inhibition % (higher = more inhibition) was 47.5%.

With CCCn1nc(C(=O)Nc2nc3ccccc3s2)c2ccccc2c1=O as the compound, how does the inhibition % (higher = more inhibition) read?
The inhibition % (higher = more inhibition) was 33.1%.

Which inhibition % (higher = more inhibition) does the source give for Cc1cc(NC(=O)c2ccccc2)n(-c2nc3ccccc3n2C)n1 here?
The inhibition % (higher = more inhibition) was 10.1%.

For COc1ccc(-n2nc(C(=O)NCC(=O)Nc3cccc(OC)c3)c3ccccc3c2=O)cc1, which inhibition % (higher = more inhibition) is on record?
The inhibition % (higher = more inhibition) was 24.5%.

For Cc1nc(NC(=O)c2ccccc2)sc1-c1csc(Nc2ccccc2Cl)n1, which inhibition % (higher = more inhibition) is on record?
Its inhibition % (higher = more inhibition) is -64.6%.

Which inhibition % (higher = more inhibition) does the source give for Cc1cc(NC(=O)c2ccccc2C(F)(F)F)n(-c2nc3ccccc3[nH]2)n1 here?
Its inhibition % (higher = more inhibition) is 93.5%.

With CCn1cc(C(=O)NCc2ccco2)c(=O)c2cc(S(=O)(=O)N3CCCC3)ccc21 as the compound, how does the inhibition % (higher = more inhibition) read?
The inhibition % (higher = more inhibition) was 47.5%.

For Cc1cc(NC(=O)c2ccccc2)n(-c2nc3ccccc3[nH]2)n1, which inhibition % (higher = more inhibition) is on record?
Its inhibition % (higher = more inhibition) is -6.81%.

Which inhibition % (higher = more inhibition) does the source give for CCn1nc(C(=O)Nc2nc(-c3ccccn3)cs2)c2ccccc2c1=O here?
Its inhibition % (higher = more inhibition) is 49.2%.

How did the inhibition % (higher = more inhibition) turn out when COc1ccc(Cl)cc1Nc1nc(-c2sc(NC(=O)c3ccccc3)nc2C)cs1 was run?
The inhibition % (higher = more inhibition) was 44.2%.

Which inhibition % (higher = more inhibition) does the source give for COc1ccccc1Nc1nc(-c2sc(NC(=O)c3ccco3)nc2C)cs1 here?
The inhibition % (higher = more inhibition) was 18.8%.

For Cc1ccc(Cl)cc1Nc1nc(-c2sc(NC(=O)c3ccco3)nc2C)cs1, which inhibition % (higher = more inhibition) is on record?
Its inhibition % (higher = more inhibition) is 24.5%.

How did the inhibition % (higher = more inhibition) turn out when Cc1nc(NC(=O)c2ccccc2)sc1-c1csc(Nc2cccc(Cl)c2C)n1 was run?
The inhibition % (higher = more inhibition) was -27.2%.

From PubChem BioAssay AID651551 (Sanford-Burnham Center for Chemical Genomics, 2012)
